Most compounds without a hit are left out; they make up all but 4% or so of the library.
tim10-1 inh = growth inhibitors of tim10-1 mutant yeast | S. cerevisiae tim10-1 ts strain growth, BacTiter-Glo, 24 h | inhibition, % at 20 µM | hit rate 2.2% among 330,000 | AID 463190;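 active = inhibition of at least 40%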;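 note: mutant grown at 25 °C; 0% = DMSO wells with yeast and 100% = wells holding no yeast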
TIM10 inh = TIM10 yeast growth inhibition; S. cerevisiae TIM10 strain growth, BacTiter-Glo luminescence, 24 h; hit rate 1.4% among 330,000; AID 463195; inhibition, % at 10 µM;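 active = inhibition of 40% or more at the single tested concentration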;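 note: wild-type TIM10 isogenic control strain grown at permissive 25 °C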
NLRP3 yeast inh = blocks the NALP3 inflammasome reconstituted in yeast. AID 2825. hit rate 0.39% among 330,000. Yeast reconstituted NLRP3/ASC/caspase-1, beta-gal luminescence, 24 h. inhibition, % at 10 µM;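 active = inhibition of 50% or more; inactive = inhibition below 50%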;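 note: plate controls were induced DMSO wells for no effect and uninduced yeast grown without galactose for full effect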
NALP1 inh = blocks the NALP1 inflammasome reconstituted in yeast; hit rate 0.61% among 280,000; S. cerevisiae NALP1/ASC/caspase-1 growth, X-gal OD620, 72 h; AID 2071; inhibition, % at 10 µM; in the data active = inhibition mostly above about 24%, no sharp cut-off; inactive = mostly below about 32%
tim23-1 inh = growth inhibitors of tim23-1 mutant yeast | inhibition, % at 20 µM | hit rate 1.3% among 330,000 | AID 463212 | S. cerevisiae tim23-1 growth, BacTiter-Glo luminescence, 24 h;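 active = growth inhibition of the mutant yeast at or above 50%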;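 note: temperature-sensitive mutant grown at 25 °C; plate controls were DMSO-treated mutant yeast for no effect and medium wells lacking yeast for full effect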
TIM10 conf = confirmation of TIM10 yeast growth inhibitors. shares compounds with TIM10 inh. S. cerevisiae tim10 strain growth, BacTiter-Glo luminescence, 24 h. inhibition, % at 10 µM. hit rate 63% among 4,600;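 active = inhibition of yeast growth at or above a set limit in either of two replicates at 10 µM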;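 note: this counterscreen used the strain with wild-type TIM10; 0% = yeast with DMSO and 100% = medium wells lacking yeast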
* hit, by the source's call.

For COc1nccc(C(F)(F)F)c1C(=O)NC(=O)Nc1c(C)cccc1C the results were tim10-1 inh 7, TIM10 inh 40*, NLRP3 yeast inh -27, NALP1 inh -4, tim23-1 inh 13 and TIM10 conf 6.
For COc1ccc(C)cc1N(C(=O)c1ccco1)C(C(=O)NC1CCCC1)c1cc(OC)c(OC)c(OC)c1 (stereo not drawn) the results were tim10-1 inh 22, TIM10 inh -4, NLRP3 yeast inh 20, NALP1 inh 11 and tim23-1 inh 9.
CCn1c(C)cs/c1=N\C(=S)Nc1ccccc1C was read as tim10-1 inh 35, TIM10 inh 41*, NLRP3 yeast inh 31, NALP1 inh 21, tim23-1 inh 48 and TIM10 conf -34.
`COc1cccc(/C=C2\N=C(c3c(-c4ccccc4)noc3C)OC2=O)c1` gave tim10-1 inh 40, TIM10 inh 47*, NLRP3 yeast inh -5, NALP1 inh 33, tim23-1 inh 49 and TIM10 conf 25.
`COc1ccc(N(CC(=O)N/N=C/c2cc(OC)ccc2OC)S(=O)(=O)c2ccccc2)cc1` gave tim10-1 inh 7, TIM10 inh 55*, NLRP3 yeast inh -2, NALP1 inh -2, tim23-1 inh 11 and TIM10 conf 17.
For CCn1c(SCC(=O)OCc2ccccc2)nnc1-c1ccco1 the results were tim10-1 inh 4, TIM10 inh 2, NLRP3 yeast inh -8, NALP1 inh 12 and tim23-1 inh 16.
Screening S=C(Nc1ccc(Br)cc1)NC1CCCC1 returned tim10-1 inh 28, TIM10 inh 9, NLRP3 yeast inh 18, NALP1 inh 0 and tim23-1 inh 26.
N=c1oc2ccc3ccccc3c2cc1C(N)=S was read as tim10-1 inh 20, TIM10 inh 42*, NLRP3 yeast inh 17, NALP1 inh 14, tim23-1 inh 42 and TIM10 conf 39*.
Screening CC(/C=C1\SC(=S)N(NS(=O)(=O)c2ccc(C)cc2)C1=O)=C\c1ccccc1 returned tim10-1 inh 28, TIM10 inh 48*, NLRP3 yeast inh -14, tim23-1 inh 29 and TIM10 conf 25.
Screening O=C1c2ccccc2C(=O)N1CCCCSc1nc2ccccc2c(=O)n1CCCN1CCOCC1 returned tim10-1 inh 18, TIM10 inh 14, NLRP3 yeast inh -4, NALP1 inh 16 and tim23-1 inh -11.
Screening COc1ccc(C(=O)O/N=C(\C)c2ccccc2)cc1 returned tim10-1 inh 19, TIM10 inh 29, NLRP3 yeast inh 48 and tim23-1 inh 45.
CCCCCCC(=O)NNC(=O)c1c(O)c2ccccc2n(CCC)c1=O was read as tim10-1 inh 3, TIM10 inh 46*, NLRP3 yeast inh 42, NALP1 inh -10, tim23-1 inh 4 and TIM10 conf -12.
CN(C)CCCNC(=O)C[C@H]1C[C@H](C(=O)N2CCOCC2)[C@@]2(C)c3[nH]c4cc(-c5ccco5)ccc4c3CCN2C1=O was read as tim10-1 inh -2, TIM10 inh 4 and tim23-1 inh 23.
Cc1ccccc1OCCn1cnc2cc([N+](=O)[O-])ccc2c1=O was read as tim10-1 inh 35, TIM10 inh 42*, NLRP3 yeast inh 11, NALP1 inh 1, tim23-1 inh 28 and TIM10 conf 1.
CC(=O)CSc1ncnc2sc3c(c12)CCC(C)C3 (stereo not drawn) was read as tim10-1 inh 40, TIM10 inh 43*, NLRP3 yeast inh 15, NALP1 inh -6, tim23-1 inh 37 and TIM10 conf -5.
`CCOC(=O)N1CCN(C(=O)Cn2nc(C)n3nc(-c4ccccc4)cc3c2=O)CC1` gave tim10-1 inh 7, TIM10 inh 8, NLRP3 yeast inh 12, NALP1 inh 3 and tim23-1 inh 4.
COC(=O)C1=C(C)N(c2ccc(C)cc2)/C(=C/c2cccs2)C1=O was read as tim10-1 inh 38, TIM10 inh 43*, NLRP3 yeast inh -2, NALP1 inh 31, tim23-1 inh 34 and TIM10 conf 32*.
O=C1c2c(O)ccc(O)c2C(=O)c2c(NCCNCCO)ccc(NCCNCCO)c21 was read as tim10-1 inh -31, TIM10 inh -186, NLRP3 yeast inh 20 and tim23-1 inh -46.
Screening Cc1ccsc1CN(C)C(=O)CN1C(=O)NC2(CCCc3ccccc32)C1=O (stereo not drawn) returned tim10-1 inh 11, TIM10 inh 96*, NLRP3 yeast inh 9, tim23-1 inh -7 and TIM10 conf -2.
`O=C1/C(=C\c2ccc(O)c(O)c2)SC(=S)N1Cc1ccccc1` gave tim10-1 inh -44, TIM10 inh 50*, NLRP3 yeast inh 35, NALP1 inh 36, tim23-1 inh 22 and TIM10 conf 56*.
For CCN(CC)c1ccc(NC(=O)c2cccnc2)c(C)c1 the results were tim10-1 inh 9, TIM10 inh 6, NLRP3 yeast inh 4, NALP1 inh 4 and tim23-1 inh 10.
COc1cc(NC(=O)c2cccs2)ccc1NC(=O)c1ccco1 was read as tim10-1 inh 9, TIM10 inh 47*, NLRP3 yeast inh 26, NALP1 inh 13, tim23-1 inh 26 and TIM10 conf -2.
For CN1CCOCCOc2ccccc2OCCOCC1 the results were tim10-1 inh 2, TIM10 inh 58*, NLRP3 yeast inh 13, tim23-1 inh 12 and TIM10 conf -2.
For COc1ccc(-c2cc(C(F)F)n3ncc(C(=O)NCC4CCCO4)c3n2)cc1 (stereo not drawn) the results were tim10-1 inh 23, TIM10 inh 45*, NLRP3 yeast inh 20, tim23-1 inh 21 and TIM10 conf 34*.
For COc1ccc(N(CC(=O)N/N=C/c2ccc(OC)cc2OC)S(=O)(=O)c2ccccc2)cc1 the results were tim10-1 inh 25, TIM10 inh 11, NLRP3 yeast inh 5, NALP1 inh 6 and tim23-1 inh 16.
Screening COc1ccccc1/C=C/C(=O)NC(=S)NCC1CCCO1 (stereo not drawn) returned tim10-1 inh 34, TIM10 inh 42*, NLRP3 yeast inh 15, NALP1 inh -3, tim23-1 inh 21 and TIM10 conf 35*.
For COc1ccc(S(=O)(=O)n2nc(OC(=O)c3ccncc3)cc2N)cc1 the results were tim10-1 inh 23, TIM10 inh 16, NLRP3 yeast inh 11, NALP1 inh -2 and tim23-1 inh 13.
CC(=O)c1ccc(OC(=O)CCNC(=O)c2ccccc2)cc1 was read as tim10-1 inh 2, TIM10 inh 8, NLRP3 yeast inh -1 and tim23-1 inh 21.
CCC(C)(C(=O)NC1CCCC1)N(Cc1cccs1)C(=O)Cc1cccs1 (stereo not drawn) was read as tim10-1 inh 23, TIM10 inh 45*, NLRP3 yeast inh 33, NALP1 inh 3, tim23-1 inh 21 and TIM10 conf 16.

High-throughput results from PubChem.
